Measurements taken from PubChem BioAssay AID1159580 (chemical genetic matrix, 2015).
Where “and” joins values, the source holds several entries; their conditions need not be identical. Equal values may be shown once. Out of some 5,500 compounds screened, about 2,000 (36%) were called active. About 18% were inconclusive and are not listed. Cut-off read from the data, not from the text of the source: active = normalized growth mostly below about 0.91 (no sharp cut-off); inconclusive = no clear call, values can overlap the other calls; inactive = mostly above about 0.92. The list shows a part of the results. More than one record can exist for a structure, and the calls need not agree.

Assay: chemical genetic growth profiling, strain panel (AID 1159580);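 note: tested at 20 µM; growth read once vehicle control cultures reached saturation at 30 °C; 1 = growth at the plate median or of vehicle wells; lower values mean less growth of the strain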
Details: S. cerevisiae deletion strains, growth OD

Measured: normalized growth

O=c1[nH]cc(F)c(=O)[nH]1
active: locus YAL021C, strain ccr4, stronger effect = lower value 0.841 | locus YAL026C, strain drs2, stronger effect = lower value 0.445 | locus YAL030W, strain snc1, stronger effect = lower value 0.642 | locus YBL061C, strain skt5, stronger effect = lower value 0.689 | locus YBR009C, strain hhf1, stronger effect = lower value 0.458 | locus YBR021W, strain FUR4, stronger effect = lower value 0.81 | locus YBR023C, strain chs3, stronger effect = lower value 0.678 | locus YBR231C, strain swc5, stronger effect = lower value 0.639 | locus YBR279W, strain paf1, stronger effect = lower value 0.555 | locus YCL011C, strain gbp2, stronger effect = lower value 0.509 | locus YCL016C, strain dcc1, stronger effect = lower value 0.586 | locus YCL029C, strain bik1, stronger effect = lower value 0.717 | locus YCL061C, strain MRC1, stronger effect = lower value 0.702 | locus YCL069W, strain vba3, stronger effect = lower value 0.484 | locus YCR088W, strain abp1, stronger effect = lower value 0.651 | locus YDL035C, strain GPR1, stronger effect = lower value 0.591 | locus YDL040C, strain nat1, stronger effect = lower value 0.869 | locus YDL192W, strain arf1, stronger effect = lower value 0.715 | locus YDR001C, strain nth1, stronger effect = lower value 0.747 | locus YDR069C, strain doa4, stronger effect = lower value 0.636 | locus YDR101C, strain arx1, stronger effect = lower value 0.64 | locus YDR137W, strain rgp1, stronger effect = lower value 0.629 | locus YDR159W, strain sac3, stronger effect = lower value 1.3 [resistant] | locus YDR162C, strain NBP2, stronger effect = lower value 0.693 | locus YDR195W, strain ref2 0.63 | locus YDR297W, strain sur2, stronger effect = lower value 0.676 | locus YDR318W, strain mcm21, stronger effect = lower value 0.701 | locus YDR334W, strain swr1, stronger effect = lower value 0.741 | locus YDR335W, strain msn5, stronger effect = lower value 0.538 | locus YDR363W, strain ESC2, stronger effect = lower value 0.864 | locus YDR388W, stronger effect = lower value 0.753 | locus YDR392W, strain spt3, stronger effect = lower value 0.476 | locus YDR502C, strain sam2, stronger effect = lower value 0.657 | locus YEL003W, strain gim4, stronger effect = lower value 0.518 | locus YEL037C, strain rad23, stronger effect = lower value 0.539 | locus YEL061C, strain CIN8 (second series), stronger effect = lower value 0.728 | locus YER015W, strain faa2, stronger effect = lower value 0.702 | locus YER016W, strain bim1, stronger effect = lower value 0.629 | locus YER111C, strain swi4, stronger effect = lower value 0.858 | locus YER155C, strain BEM2 (second series), stronger effect = lower value 0.535 | locus YER167W, strain BCK2, stronger effect = lower value 0.795 | locus YFR010W, strain ubp6, stronger effect = lower value 0.598 | locus YGL078C, strain dbp3, stronger effect = lower value 0.571 | locus YGL086W, strain mad1, stronger effect = lower value 0.743 | locus YGL173C, strain kem1, stronger effect = lower value 0.719 | locus YGL227W, strain vid30, stronger effect = lower value 0.856 | locus YGL248W, strain PDE1, stronger effect = lower value 0.71 | locus YGL253W, strain hxk2, stronger effect = lower value 0.328 | locus YGR135W, strain pre9, stronger effect = lower value 0.871 | locus YGR252W, strain gcn5, stronger effect = lower value 0.757 | locus YHR027C, strain rpn1, stronger effect = lower value 0.625 | locus YHR030C, strain SLT2, stronger effect = lower value 0.918 and 0.61 | locus YHR079C, strain IRE1 (second series), stronger effect = lower value 0.665 | locus YHR079C, strain IRE1, stronger effect = lower value 0.553 | locus YHR129C, strain ARP1, stronger effect = lower value 0.896 | locus YHR142W, strain chs7, stronger effect = lower value 0.484 | locus YHR200W, strain rpn10, stronger effect = lower value 0.906 | locus YIL066C, strain RNR3, stronger effect = lower value 0.848 | locus YIL125W, strain kgd1, stronger effect = lower value 0.851 | locus YIR030C, strain dcg1, stronger effect = lower value 0.838 | locus YJL092W, strain hpr5, stronger effect = lower value 0.476 | locus YJL095W, strain BCK1 (second series), stronger effect = lower value 0.689 | locus YJL095W, strain BCK1, stronger effect = lower value 0.661 and 0.616 | locus YJL115W, strain asf1, stronger effect = lower value 0.697 | locus YJL129C, strain trk1, stronger effect = lower value 0.642 | locus YJL154C, strain vps35, stronger effect = lower value 0.756 | locus YJL164C, strain tpk1, stronger effect = lower value 0.463 | locus YJL166W, strain qcr8, stronger effect = lower value 0.577 | locus YJL187C, strain SWE1 (second series), stronger effect = lower value 0.722 | locus YJL187C, strain SWE1, stronger effect = lower value 0.77 | locus YJR043C, strain POL32, stronger effect = lower value 0.669 | locus YJR066W, strain TOR1, stronger effect = lower value 0.532 | locus YJR075W, strain HOC1, stronger effect = lower value 0.835
0.957 (inactive) and 0.85 (active): locus YDR150W, strain NUM1, stronger effect = lower value
inactive: locus YAL040C, strain CLN3, stronger effect = lower value 1.05 | locus YBR171W, strain sec66, stronger effect = lower value 1.09 | locus YBR229C, strain ROT2, stronger effect = lower value 1.01 | locus YDL005C, strain med2, stronger effect = lower value 0.977 | locus YDL074C, strain BRE1, stronger effect = lower value 0.847 | locus YDL101C, strain DUN1, stronger effect = lower value 0.955 | locus YDL185W, strain tfp1, stronger effect = lower value 1 | locus YER002W, strain NOP16, stronger effect = lower value 1.04 | locus YER110C, stronger effect = lower value 1.01 | locus YER155C, strain BEM2, stronger effect = lower value 1.01 | locus YGL167C, strain pmr1, stronger effect = lower value 1.03 | locus YGL240W, strain doc1, stronger effect = lower value 0.901 | locus YGR229C, strain SMI1, stronger effect = lower value 0.948 | locus YHR013C, strain ard1, stronger effect = lower value 0.846 | locus YHR094C, strain hxt1, stronger effect = lower value 0.944 | locus YIL073C, strain SPO22, stronger effect = lower value 0.762 | locus YJL134W, strain LCB3, stronger effect = lower value 1.04 | locus YJL168C, strain set2, stronger effect = lower value 1.02
